Measurements reported in publication PMC5540273 (PLoS ONE, 2017).

Experiments:
Conditions in all cases: concentration: 1 μM, replicates: in singlicate; n = 1
PIP5K2C = tested on: T1, PIP5K2C
T1 construct: gene PIP4K2C

PKAC-alpha = tested on: T2, PKAC-alpha
T2 construct: gene PRKACA

PKAC-beta = tested on: T3, PKAC-beta
T3 construct: gene PRKACB

PKMYT1 = tested on: PKMYT1
PKN1 = tested on: PKN1
PKN2 = tested on: PKN2
PLK1 = tested on: PLK1
PLK2 = tested on: PLK2
PLK3 = tested on: PLK3
PLK4 = tested on: PLK4
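Note: KINOMEscan kinase panel screen.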

| Compound | %Inh (PIP5K2C) [%] | %Inh (PKAC-alpha) [%] | %Inh (PKAC-beta) [%] | %Inh (PKMYT1) [%] | %Inh (PKN1) [%] | %Inh (PKN2) [%] | %Inh (PLK1) [%] | %Inh (PLK2) [%] | %Inh (PLK3) [%] | %Inh (PLK4) [%] |
| --- | --- | --- | --- | --- | --- | --- | --- | --- | --- | --- |
| Cc1ccc(NC(=O)c2cccc(C#N)c2)cc1-c1ccc(C(=O)Nc2ccncc2)cc1 [GSK1398463] | 0 | 0 | 0 | 0 | 28 | 0 | 0 | 0 | 0 | 2 |
| FC(F)(F)c1cc(Nc2nccc(-c3c(-c4ccc(Cl)cc4)nn4ncccc34)n2)ccc1Cl [GW829351] | 0 | 0 | 0 | 0 | 0 | 0 | 0 | 0 | 3 | 7 |
| Nc1nccc2scc(-c3ccc4c(c3)CCN4C(=O)Cc3cc(F)ccc3F)c12 [GSK2587663] | 13 | 0 | 12 | 1 | 0 | 0 | 0 | 0 | 0 | 0 |
| CC(C)N1CCC(n2cnc(-c3ccc(F)cc3)c2-c2ccnc(N)n2)CC1 [SB-223132] | 62 | 0 | 22 | 0 | 0 | 0 | 0 | 0 | 0 | 0 |
| O=C(CCO)NCCn1ccc2ncnc(Nc3ccc(Oc4cccc(C(F)(F)F)c4)c(Cl)c3)c21 | 26 | 0 | 12 | 10 | 0 | 1 | 0 | 0 | 0 | 0 |
| CN1c2ccc(-c3ccc(C(=O)NCCO)cc3)cc2-c2[nH]ncc2S1(=O)=O | 76 | 33 | 55 | 16 | 0 | 30 | 21 | 17 | 0 | 25 |
| CCc1nc(-c2cccc(N(C)S(=O)(=O)c3ccccc3)c2)c(-c2ccnc(Nc3ccc(N4CCN(C(C)=O)CC4)nc3)n2)s1 [GSK1645895] | 63 | 0 | 0 | 1 | 34 | 0 | 7 | 0 | 0 | 8 |
| NC(=O)c1sc(-n2cnc3ccccc32)cc1OCc1ccccc1F [GSK1024306] | 8 | 21 | 2 | 0 | 60 | 0 | 99.8 | 99 | 98.8 | 0 |
| CN1CCC(n2cnc(-c3ccc(F)cc3)c2-c2ccnc(NC3CCNCC3)n2)CC1 [SB-229482] | 95.2 | 0 | 13 | 0 | 0 | 25 | 11 | 0 | 0 | 20 |
| Cc1ccc(O)cc1Nc1cc(C(F)(F)F)nc2ccc(-c3ccncc3)cc12 [GW630823] | 0 | 10 | 0 | 9 | 0 | 0 | 0 | 1 | 0 | 0 |
| Nc1nc(-c2ccccn2)c(-c2ccnc3ccccc23)s1 [GW548057] | 57 | 0 | 4 | 0 | 0 | 9 | 0 | 0 | 0 | 14 |
| O=C(Nc1ccccc1)Nc1ccc(Oc2ccc3nccn3n2)cc1 | 25 | 0 | 55 | 8 | 6 | 4 | 3 | 0 | 15 | 0 |
| Clc1cccc(-c2nc(Nc3ccncc3)c3ccccc3n2)c1 [GW873004] | 49 | 2 | 60 | 0 | 0 | 20 | 17 | 0 | 0 | 0 |
| O=C(NCCCN1CCCC1=O)c1cnc(NCc2cc(Cl)ccc2Cl)nc1NC1CCNCC1 | 2 | 0 | 0 | 0 | 20 | 11 | 0 | 0 | 0 | 5 |
| Nc1nc(-c2cccnc2)c(-c2ccnc3ccccc23)s1 [GW684083] | 51 | 0 | 0 | 0 | 0 | 0 | 0 | 0 | 0 | 0 |
| CNc1nccc(-c2c(-c3ccc(F)cc3)ncn2C2CCN(C)CC2)n1 [SB-222903] | 90 | 1 | 17 | 0 | 0 | 0 | 0 | 0 | 4 | 0 |
| COc1ccc(Nc2nccc(N3CCC(NC(=O)Nc4ccc5c(c4)OCO5)C3)n2)cc1 (stereo not shown) [GSK1379745] | 44 | 5 | 5 | 0 | 38 | 0 | 8 | 0 | 0 | 0 |

| Compound | %Inh (PIP5K2C) [%] | %Inh (PKAC-alpha) [%] | %Inh (PKAC-beta) [%] | %Inh (PKMYT1) [%] | %Inh (PKN1) [%] | %Inh (PKN2) [%] | %Inh (PLK1) [%] | %Inh (PLK2) [%] | %Inh (PLK3) [%] | %Inh (PLK4) [%] |
| --- | --- | --- | --- | --- | --- | --- | --- | --- | --- | --- |
| Fc1ccc(Nc2nccc(-c3c(-c4ccc(Cl)cc4)nn4ncccc34)n2)cc1F [GW829058] | 20 | 15 | 24 | 4 | 4 | 13 | 32 | 36 | 20 | 29 |
| CS(=O)(=O)CCNCc1ccc(-c2ccc3ncnc(Nc4ccc(OCc5ccccc5)c(Cl)c4)c3c2)o1.Cl [GW574783] | 29 | 4 | 16 | 0 | 12 | 8 | 6 | 0 | 0 | 0 |
| CCCc1ccc(S(=O)(=O)NC2CCN(c3ccnc(Nc4ccc(OC)cc4)n3)C2)cc1 (stereo not shown) [GSK1379737] | 66 | 0 | 0 | 0 | 0 | 0 | 1 | 0 | 0 | 0 |
| Cn1ccc2ncnc(Oc3ccc(NC(=O)Nc4cccnc4)c(Cl)c3)c21 | 0 | 7 | 0 | 0 | 0 | 0 | 0 | 5 | 11 | 11 |
| CNc1nccc(-c2c(-c3ccc(F)cc3)ncn2CCCN2CCOCC2)n1 [SB-222516] | 0 | 1 | 19 | 0 | 0 | 36 | 41 | 14 | 0 | 0 |
| Fc1cccc(COc2ccc(Nc3ncnc4nn5ccccc5c34)cc2Cl)c1 [GW689066] | 32 | 0 | 8 | 0 | 0 | 0 | 0 | 0 | 0 | 0 |
| Clc1cc(Nc2ncnc3cc[nH]c23)ccc1OCc1ccccn1 | 8 | 23 | 0 | 0 | 23 | 0 | 2 | 23 | 25 | 34 |
| Cn1ccc2ncnc(Nc3ccc(Oc4cccc(Cl)c4)c(Cl)c3)c21 | 22 | 4 | 0 | 0 | 0 | 0 | 0 | 30 | 24 | 26 |
| C[C@H]1CC[C@@H](C(=O)Nc2ccccc2)CN1c1cc(-c2ccc3c(N)n[nH]c3c2)nc(N)n1 [GSK2283293] | 15 | 0 | 0 | 0 | 0 | 0 | 0 | 4 | 0 | 0 |
| Cl.c1ccc(Cn2ncc3cc(Nc4ncnc5ccccc45)ccc32)cc1 [GW273749] | 0 | 0 | 0 | 0 | 13 | 0 | 2 | 0 | 2 | 0 |
| COc1ccc(Nc2nccc(N3CCC(NC(=O)c4cccc(NC(C)=O)c4)C3)n2)cc1 (stereo not shown) [GSK1379732] | 57 | 0 | 12 | 3 | 0 | 0 | 15 | 6 | 0 | 0 |
| O=c1cc(N2CCOCC2)nc2n(Cc3cccc(Cl)c3)ccn12 [GSK2296823] | 0 | 0 | 0 | 11 | 34 | 0 | 5 | 0 | 0 | 0 |
| Cc1ccc(C)c(NC(=O)NCCNc2ccnc(Nc3ccc(F)cc3)n2)c1 [GSK1379878] | 25 | 0 | 0 | 0 | 0 | 0 | 4 | 0 | 0 | 0 |
| O=C(Nc1ccccc1F)NC1CCN(c2ccnc(Nc3ccc(F)cc3)n2)C1 (stereo not shown) [GSK1379722] | 18 | 0 | 0 | 4 | 0 | 0 | 0 | 0 | 0 | 0 |
| COc1ccc(-c2oc3ncnc(N)c3c2-c2ccc(OC)cc2)cc1 [SB-589132] | 63 | 0 | 0 | 0 | 0 | 0 | 3 | 0 | 0 | 0 |
| N#Cc1ccc(Oc2ccc(Nc3ncnc4cc[nH]c34)cc2Cl)cc1 | 0 | 8 | 0 | 19 | 0 | 0 | 4 | 5 | 11 | 21 |
| Cc1cc(N2CCC(NS(=O)(=O)c3ccc(F)cc3)CC2)nc(Nc2cccc(C#N)c2)n1.O=C(O)C(F)(F)F [GSK1653537] | 4 | 3 | 0 | 0 | 23 | 0 | 5 | 0 | 0 | 0 |
